# In PubChem BioAssay (NCATS):
# “And” between values parts separate entries of the source, which are not always exact repeats. Equal values may be shown once. Records with an inconclusive call do not appear. A call without a number means that no potency is given here. Values without a mark were called inactive. The source made the active and inactive calls. Calls follow the shape of the dose curve; as a rule, active = well fitted curve in the direction sought with a large enough effect; inconclusive = small, poorly fitted or top-dose-only effect, or another doubt; inactive = no such curve, though single readings can be large; an effect the other way counts as inactive or inconclusive. Where a SMILES comes first, the peptide text is derived from it. [ ]: non-standard residue; d: D form. pGlu = O=C1CC[C@@H](C(=O)O)N1
# Tests used:
# [1] = qHTS Assay for Identifying Gametocytocidal Compounds (AID 743244);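 also: actives lower the fluorescent signal which means gametocytes are killed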; settings: P. falciparum 3D7 stage III-V gametocytes, alamarBlue, 72 h; max response: active compounds read low
# How it was run: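 Fluorescence at Ex 525/Em 598 nm, recorded 24 h after alamarBlue addition, reports residual metabolic activity of 3D7 gametocytes (stages III–V) following 72 h compound exposure at 37 °C, 5% CO2.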
# [2] = qHTS assay to identify small molecule inhibitors of chordoma cells - UCH-2 (AID 1259356); also: potency is read from the fitted curve at half-maximal effect
# [3] = P-glycoprotein substrates identified in KB-8-5-11 adenocarcinoma cell line, qHTS therapeutic library screen (AID 1346987); settings: outcome: dose series up to 44.5 µM unless noted; also: nearly all actives have a fitted effect of over 65% in size; also: potency is read from the fitted curve at half-maximal effect
# How it was run: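 P-gp-mediated resistance screen: KB-8-5-11 cells treated 72 h with compounds in dose-response. CellTiter-Glo viability.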
# [4] = qHTS assay for cell viability of the p53RE-bla HCT-116 cell line (AID 743292); also: nearly all actives have a fitted effect of over 55% in size
# How it was run: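 ATP-based luminescent viability (CellTiter-Glo, 30 min RT) after 16 h compound treatment at 37 C of p53RE-bla HCT-116 cells, seeded at 4,000 cells/well and rested 5 h before dosing.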
Compound,max response [1],Potency [2],Potency [3],outcome [4]
O=C(OCc1ccccc1)c1cccnc1,-1.85%,inactive,inactive,–
CN1c2c(nc(N)[nH]c2=O)NCC1CNc1ccc(C(=O)NC(CCC(=O)O)C(=O)O)cc1 (centres undefined),15.5%,inactive,inactive,–
CC[C@H](CC[C@@H](C)[C@H]1CC[C@H]2[C@@H]3CC=C4C[C@@H](O)CC[C@]4(C)[C@H]3CC[C@]12C)C(C)C,14.2%,inactive,inactive,–
CC(C)(C)NCC(O)CSc1nc(-c2ccc(C(N)=O)s2)cs1 (centres undefined),20.6%,inactive,inactive,–
C[C@H](CCC(=O)O)[C@H]1CC[C@H]2[C@@H]3[C@H](O)C[C@@H]4C[C@H](O)CC[C@]4(C)[C@H]3C[C@H](O)[C@]12C,-6.23%,inactive,inactive,inactive
H-RKDVY-OH,-13.7%,inactive,inactive,–
C[C@]12CCC(=O)C[C@@H]1CC[C@@H]1[C@@H]2CC[C@]2(C)C=CC[C@@H]12,-3.12%,inactive,inactive,–
CCCC(=O)Nc1c(I)cc(I)c(CC(CC)C(=O)O)c1I (centres undefined),15%,inactive,inactive,–
CC(C)CCC[C@@H](C)[C@H]1CC(=O)C2=C3CC[C@H]4C[C@@H](O)CC[C@]4(C)[C@H]3CC[C@@]21C,5.28%,inactive,–,–
CC(C)CCC[C@@H](C)[C@H]1CC[C@H]2[C@@H]3CC=C4C[C@@H](O)CC[C@]4(C)[C@H]3CC[C@]12C,-0.629%,inactive,inactive,inactive
CCCCC/C=C\C/C=C\C/C=C\CCCCC(=O)O,14.9%,inactive,inactive,–
O=C(OC[C@H]1O[C@](O)(COC(=O)c2cccnc2)[C@@H](OC(=O)c2cccnc2)[C@@H]1OC(=O)c1cccnc1)c1cccnc1,–,inactive,inactive,–
CC[C@H](C)[C@H](NC(=O)[C@H](Cc1ccccc1)NC(=O)[C@H](C)NC(=O)[C@H](CC(=O)O)NC(=O)[C@H](CCCCN)NC(=O)[C@H](CO)NC(=O)[C@@H]1CCCN1C(=O)[C@@H]1CCC(=O)N1)C(=O)NCC(=O)N[C@@H](CC(C)C)C(=O)N[C@@H](CCSC)C(N)=O ([pGlu]PSKDAFIGLM-NH2),13.3%,inactive,inactive,–
CC(O)[C@H]1CC[C@H]2[C@@H]3CC[C@@H]4C[C@@H](O)CC[C@]4(C)[C@H]3CC[C@]12C (some centres undefined),4.2%,inactive,6.51 µM (active),–
CC(O)CN(C)C (centres undefined),-6.61%,inactive,inactive,–
C[C@H](NCCc1ccc(O)cc1)[C@H](O)c1ccc(O)cc1,10.2%,inactive,inactive,–
O=C(NCCNCC(O)COc1ccc(O)cc1)N1CCOCC1 (centres undefined),-13.8%,inactive,inactive,–

Compound,max response [1],Potency [2],Potency [3],outcome [4]
CC(C)(C)CC(C)(C)c1cc(Cc2cc(C(C)(C)CC(C)(C)C)cc(-n3nc4ccccc4n3)c2O)c(O)c(-n2nc3ccccc3n2)c1,-7%,inactive,inactive,–
CC(C)(C)c1ccc2c(S(=O)(=O)O)c(C(C)(C)C)ccc2c1,10.3% and 35.8%,inactive,inactive,–
CC(=O)Oc1cccc(C(=O)O)c1OC(C)=O,10.1%,inactive,inactive,–
C[C@]12CC[C@@H]3c4ccc(OC(=O)c5ccccc5)cc4CC[C@H]3[C@@H]1CC[C@@H]2O,–,inactive,4.61 µM (active),–
NC(=O)OC[C@@H]1[C@H](NC(=O)/C(=N\OCC(=O)O)c2csc(N)n2)C(=O)N1S(=O)(=O)O,-1.55%,inactive,inactive,–
O=C1[O][Bi][O]c2ccccc21,14.5%,inactive,inactive,–
CC(C)(CO)[C@@H](O)C(=O)NCCC(=O)NCCSSCCNC(=O)CCNC(=O)[C@H](O)C(C)(C)CO,8.29%,inactive,inactive,–
O=S(=O)(O)CCCS(=O)(=O)O,2.64%,–,inactive,–
OCC1(CO)COC(C(Cl)(Cl)Cl)OC1,24.4%,inactive,inactive,–
C[C@H](CCCC(C)(C)O)[C@H]1CC[C@H]2[C@@H]3CC=C4C[C@@H](O)CC[C@]4(C)[C@H]3CC[C@]12C,-7.2%,–,–,–
O=C(O)CCC/C=C\C[C@@H]1[C@@H](/C=C/[C@@H](O)COc2cccc(Cl)c2)[C@H](O)C[C@@H]1O,-3.1%,inactive,inactive,–
CN(C)c1ccc(C(=C2C=CC(=[N+](C)C)C=C2)c2c(O)c(S(=O)(=O)[O-])cc3cc(S(=O)(=O)O)ccc23)cc1,–,20.6 µM (active),–,–
CCCCC(CC)CCC(CC(C)C)OS(=O)(=O)O (centres undefined),–,inactive,inactive,–
O=C(CCCCCCCCCCCCC1CCCC1)Nc1ccc(S(=O)(=O)c2ccc(NC(=O)CCCCCCCCCCCCC3CCCC3)cc2)cc1,1.73%,inactive,inactive,–
CC(C)=CCC/C(C)=C/C=C/C(C)=C/C=C/C(C)=C/C=C/C=C(C)/C=C/C=C(C)/C=C/C=C(\C)CCC=C(C)C,–,inactive,inactive,–
CC(=NCc1ccccc1)c1ccccc1O,-2.19%,inactive,inactive,–
CC(=O)N[C@@H]([C@@H](O)[C@H](O)[C@H](O)CO)[C@@H](O)CC(=O)C(=O)O,14.7%,inactive,inactive,–
